# Compound activity (PubChem BioAssay)
# tim10-1 inh = growth inhibitors of tim10-1 mutant yeast, primary screen, luminescence, uHTS | S. cerevisiae tim10-1 ts strain growth, BacTiter-Glo, 24 h | inhibition, % at 20 µM | actives 2.2% (n = 330,000);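 active means inhibition of at least 40%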;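 further: mutant grown at 25 °C; 0% = DMSO wells with yeast and 100% = wells holding no yeast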
# PfHsp90 set2 = growth inhibition of PfHsp90-expressing yeast, primary screen, antimalarial PfHsp90 inhibitor project, S. cerevisiae, BacTiter-Glo luminescence, single point, set 2 | BacTiter-Glo ATP, 48 h; yeast lacking PDR1 and PDR3 efflux regulators | AID 504621, 2011 | inhibition, % at 9.4 µM | actives 0.32% (n = 310,000);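 active means every replicate shows inhibition above about 80%, whatever the replicate mean, limit read from the data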;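 further: 0% = DMSO neutral controls and 100% = 20 µM radicicol positive controls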
# TIM10 inh = growth inhibitors of isogenic TIM10 control yeast, primary screen, counter-screen for tim10-1 yeast inhibitor project, luminescence, uHTS | S. cerevisiae TIM10 strain growth, BacTiter-Glo luminescence, 24 h | actives 1.4% (n = 330,000) | inhibition, % at 10 µM | AID 463195, 2010;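 active means inhibition of 40% or more at the single tested concentration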;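 further: wild-type TIM10 isogenic control strain grown at permissive 25 °C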
# NALP1 inh = NALP1 inflammasome inhibitors in reconstituted yeast, colorimetric, S. cerevisiae, triplicate retest; inhibition, % at 10 µM; S. cerevisiae NALP1/ASC/caspase-1 growth, X-gal OD620, 72 h; actives 0.61% (n = 280,000); in the data active means inhibition mostly above about 24%, no sharp cut-off; inactive means mostly below about 32%
# tim23-1 inh = growth inhibitors of tim23-1 mutant yeast, primary screen, luminescence, uHTS | S. cerevisiae tim23-1 growth, BacTiter-Glo luminescence, 24 h | inhibition, % at 20 µM | actives 1.3% (n = 330,000);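 active means growth inhibition of the mutant yeast at or above 50%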;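 further: temperature-sensitive mutant grown at 25 °C; plate controls were DMSO-treated mutant yeast for no effect and medium wells lacking yeast for full effect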
# NALP3 yeast inh = NALP3 inflammasome inhibitors in reconstituted yeast, primary screen, luminescence, uHTS | Yeast reconstituted NLRP3/ASC/caspase-1, beta-gal luminescence, 24 h | actives 0.39% (n = 330,000) | AID 2825, 2010 | inhibition, % at 10 µM;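 active means inhibition of 50% or more; inactive means inhibition below 50%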;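 further: plate controls were induced DMSO wells for no effect and uninduced yeast grown without galactose for full effect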
# TIM10 conf = growth inhibitors of wild-type TIM10 yeast, confirmation, counter-screen for tim10-1 synthetic lethality project, single concentration, luminescence, S. cerevisiae; shares compounds with TIM10 inh; S. cerevisiae tim10 strain growth, BacTiter-Glo luminescence, 24 h; inhibition, % at 10 µM; actives 63% (n = 4,600); AID 463215, 2010;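 active means inhibition of yeast growth at or above a set limit in either of two replicates at 10 µM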;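 further: this counterscreen used the strain with wild-type TIM10; 0% = yeast with DMSO and 100% = medium wells lacking yeast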
# tim23-1 conf = tim23-1 mutant yeast growth inhibitors, confirmation, luminescence, single concentration. shares compounds with tim23-1 inh. S. cerevisiae tim23-1 growth, BacTiter-Glo luminescence, 24 h. inhibition, % at 20 µM. actives 83% (n = 4,400);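 active means inhibition above about 39% in either of two replicate wells at 20 µM, limit read from the data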;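 further: temperature-sensitive tim23-1 mutant grown at 25 °C; 0% = DMSO wells with yeast and 100% = medium wells without yeast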
# An asterisk follows results filed as active; . = not tested or not shown. Hits are enriched below; roughly 4.2% of the tested compounds scored in any of these assays.
SMILES,tim10-1 inh,PfHsp90 set2,TIM10 inh,NALP1 inh,tim23-1 inh,NALP3 yeast inh,TIM10 conf,tim23-1 conf
COc1ccc(OCC(=O)O/N=C(\N)Cc2cccs2)cc1,19,0,16,12,11,25,.,.
CO/C(N)=C(\C#N)N=Cc1ccccc1Cl,23,11,47*,6,52*,6,11,64*
COc1ccc(Cn2nnc3c(=O)[nH]c(C4CCN(S(=O)(=O)c5ccc(C)cc5)CC4)nc32)cc1,7,-9,16,9,6,2,.,.
COc1ccccc1N1CCN(C(=O)c2cccc(S(=O)(=O)N3CCCCCC3)c2)CC1,19,-8,10,.,24,24,.,.
O=C(CCc1nnc(C2(c3ccc(Cl)cc3)CCC2)o1)NCCCn1cccn1,3,3,15,0,10,13,.,.
CCOC(=O)C1CCN(C(=O)c2cc3cc4ccc(OC)cc4nc3o2)CC1,35,-9,41*,-8,68*,30,37*,67*
O=C(Nc1cccc(Cl)c1)N1CCCC1,36,-4,47*,8,51*,34,27,73*
Cc1ccc(S(=O)(=O)Nc2cc(C(=O)NCCN(C)C)ccc2N2CCCC2)cc1,1,3,3,26,-25,26,.,.
CCCCN=Cc1sc2ccc(OCC)cc2c1O,31,.,43*,-16,58*,-15,27*,54*
COc1ccccc1C1CCN(c2cc(O)ccc2[N+](=O)[O-])CC1,36,-19,48*,33,60*,26,43*,60*
Nc1ccc(-c2nc3c(ccc4ccccc43)[nH]2)cc1,5,23,66*,-9,58*,23,66*,52*
CCC(=O)NC(c1ccco1)c1cc(Cl)c2cccnc2c1OC (stereo not given),4,.,-4,.,0,-1,.,.
COc1ccccc1C(CNC(=O)c1oc2ccccc2c1C)N1CCCC1 (stereo not given),-5,-8,3,.,0,21,.,.
Cn1c(=O)n(C)c2cc([N+](=O)[O-])c(N3CCN(S(=O)(=O)c4ccc5ccccc5c4)CC3)cc21,21,7,18,32,26,17,.,.
COc1ccc2cc(CN(Cc3ccco3)Cc3nnnn3C3CCCCC3)c(=O)[nH]c2c1,34,-31,41*,9,59*,13,18,60*
COC(=O)c1ccc(C(=O)OC)c(NC(=O)CSc2cccc[n+]2[O-])c1,28,-5,41*,4,69*,8,14,75*
O=C(Nc1ccc(N2CCN(c3ncccc3C(F)(F)F)CC2)nc1)c1cccs1,37,14,45*,16,67*,35,53*,82*
CN1/C(=C\C(=S)NC(=O)c2ccc([N+](=O)[O-])cc2)C(C)(C)c2ccccc21,12,3,9,12,-3,23,.,.
Cc1ccc(N2CC(C(=O)OCC(=O)NNC(=O)c3ccccc3)CC2=O)cc1 (stereo not given),-2,-22,6,.,3,17,.,.
CCOC(=O)[C@@H]1[C@H]2COc3cc(OC)ccc3[C@@H]2N2C(=O)N(c3ccc(C(F)(F)F)cc3)C(=O)[C@@]12C,12,-2,19,10,25,12,.,.
COc1ccc(C)cc1NC(=O)Nc1ccccc1,29,-9,21,11,25,38,.,.
COc1ccc(NC(=O)c2nnn(CC(=O)Nc3ccccc3OC)c2N)c(OC)c1,7,-6,-10,7,5,-6,.,.
O=C(c1ccccc1)N(c1ccccc1)c1nccc2ccccc12,.,10,.,.,.,.,.,.
O=C(Nc1ccc(-c2cn3ccsc3n2)cc1)C1CCCC1,26,23,59*,1,57*,31,50*,69*
CCOc1ccc(C2=NNC(c3cccs3)=Nc3ccc(OCC)cc32)cc1,29,.,52*,-9,55*,48,44*,68*
SMILES,tim10-1 inh,PfHsp90 set2,TIM10 inh,NALP1 inh,tim23-1 inh,NALP3 yeast inh,TIM10 conf,tim23-1 conf
Cc1c(-c2cc(C(=O)O)c3ccccc3n2)cnn1C,5,41,-4,-30,3,2,.,.
N#Cc1ccsc1NC(=O)C1=COCCO1,5,17,8,.,2,0,.,.
CC(C)(C)c1ccc(S(=O)(=O)N2CCN(CC(=O)NC(=O)NC3CCCCC3)CC2)cc1,25,9,11,.,18,7,.,.
NC(=O)C1Cc2ccccc2CN1S(=O)(=O)c1cccs1 (stereo not given),15,0,9,-10,9,3,.,.
C(=N\Nc1nc(-c2ccccc2)cs1)/c1cccnc1,-27,-8,-22,37,27,30,.,.
CN1CCN(c2ccc(C(F)(F)F)cc2NC(=O)c2ccco2)CC1,16,19,6,18,12,8,.,.
O=C(Nc1ccc2oc(-c3ccccc3F)nc2c1)c1ccc2c(c1)OCCO2,39,14,46*,18,60*,20,36*,70*
CCc1cc(C(=O)N(CC(C)C)c2c(N)n(Cc3ccccc3)c(=O)[nH]c2=O)sc1C,-14,12,-1,.,-8,21,.,.
Cc1ccc(-c2cc(-c3ccccc3Cl)[nH]n2)c(O)c1,25,-9,51*,15,65*,25,65*,9
NC(=S)N/N=C\c1ccccc1OCc1ccccc1,10,-7,41*,22,53*,39,-37,22
CC1CCCN(Cc2c(O)ccc3c(=O)c(-c4nc5ccccc5s4)c(N)oc23)C1 (stereo not given),38,19,52*,6,56*,14,51*,58*
C[C@]12CC[C@H](O)CC1=CCC1C2CC[C@@]2(C)C1CC[C@@H]2NC(=O)[C@@H](N)Cc1ccccc1 (stereo not given in full),34,40,55*,.,58*,46,60*,55*
COc1ccccc1[C@@]1(C)ON(c2ccccc2C(F)(F)F)C1=O,-98,-12,65*,.,63*,39,55*,-93
COc1ccc(C2NC(=O)c3ccccc3N2)cc1OC (stereo not given),22,-8,10,12,11,-4,.,.
Cc1ccc(NC(=O)c2cc(C)n(-c3ccccc3)c2C)cc1,34,8,50*,42,52*,24,-22,58*
COc1ccc2c(C(=O)CCl)c[nH]c2c1,21,-14,43*,.,53*,-20,29,51*
O=C(c1ccccc1)N1CCSc2sccc2C1=O,.,-3,.,15,.,.,.,.
